# Publication PMC8159961, “Exploring protein hotspots by optimized fragment pharmacophores” (Nature Communications, 2021)
# Values without a mark were called inactive. How the calls were made is not given here.
# Experiments:
# Assay in all cases: primary screen, binary call; higher = more effect of the substance
# Factor Xa = Factor Xa (bovine, UniProt P00743); design: screenings were carried out in duplicate in one independent experiment; conditions: 200 µM
# Procedure: Protease inhibitory assays were performed in transparent microtiter plates in a final volume of 200 µL with the use of chromogenic substrates. The reaction rates in the absence and in the presence of the inhibitor were measured; screenings were carried out in duplicate in one independent experiment and Ki values were determined in triplicate in two independent experiments.
# 5-HT6 receptor = 5-HT6 receptor (human, UniProt P50406); design: hit call from the mean of at least two separate experiments; conditions: 10 µM
# 5-HT7b receptor = 5-HT7b receptor (human, UniProt P34969); design: hit call from the mean of at least two separate experiments; conditions: 10 µM
# 5-HT7b receptor, sequence (P34969 whole entry, looked up): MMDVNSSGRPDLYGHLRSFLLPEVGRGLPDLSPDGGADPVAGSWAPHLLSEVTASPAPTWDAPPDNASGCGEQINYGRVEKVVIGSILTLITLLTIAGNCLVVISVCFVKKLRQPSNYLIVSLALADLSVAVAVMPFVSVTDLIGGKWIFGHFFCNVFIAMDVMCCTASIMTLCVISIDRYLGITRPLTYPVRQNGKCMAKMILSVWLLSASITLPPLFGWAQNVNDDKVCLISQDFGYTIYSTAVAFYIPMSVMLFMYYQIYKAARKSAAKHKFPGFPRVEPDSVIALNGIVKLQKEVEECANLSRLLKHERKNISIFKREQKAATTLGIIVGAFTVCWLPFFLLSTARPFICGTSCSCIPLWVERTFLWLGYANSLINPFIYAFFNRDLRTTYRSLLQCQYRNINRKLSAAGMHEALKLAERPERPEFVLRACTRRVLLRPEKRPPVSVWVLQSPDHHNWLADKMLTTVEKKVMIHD
# 5-HT6 receptor, sequence (P50406 whole entry, looked up): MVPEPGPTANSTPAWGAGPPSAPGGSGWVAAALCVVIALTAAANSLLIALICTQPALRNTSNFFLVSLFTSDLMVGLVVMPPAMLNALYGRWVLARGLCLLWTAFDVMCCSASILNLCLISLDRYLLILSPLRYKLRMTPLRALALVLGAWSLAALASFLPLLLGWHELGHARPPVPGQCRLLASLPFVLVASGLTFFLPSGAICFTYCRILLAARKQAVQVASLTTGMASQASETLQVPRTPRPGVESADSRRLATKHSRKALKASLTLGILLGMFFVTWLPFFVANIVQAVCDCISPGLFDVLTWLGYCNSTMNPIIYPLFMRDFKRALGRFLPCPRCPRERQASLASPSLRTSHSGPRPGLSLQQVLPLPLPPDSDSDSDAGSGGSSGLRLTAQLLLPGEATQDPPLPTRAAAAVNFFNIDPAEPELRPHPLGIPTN
# Factor Xa, sequence (P00743 41-180 limits assumed): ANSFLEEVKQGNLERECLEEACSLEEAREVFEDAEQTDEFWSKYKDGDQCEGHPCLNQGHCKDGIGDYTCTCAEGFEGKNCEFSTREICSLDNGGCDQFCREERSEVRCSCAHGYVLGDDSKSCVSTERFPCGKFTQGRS
# Factor Xa, sequence (P00743 234-492 limits assumed): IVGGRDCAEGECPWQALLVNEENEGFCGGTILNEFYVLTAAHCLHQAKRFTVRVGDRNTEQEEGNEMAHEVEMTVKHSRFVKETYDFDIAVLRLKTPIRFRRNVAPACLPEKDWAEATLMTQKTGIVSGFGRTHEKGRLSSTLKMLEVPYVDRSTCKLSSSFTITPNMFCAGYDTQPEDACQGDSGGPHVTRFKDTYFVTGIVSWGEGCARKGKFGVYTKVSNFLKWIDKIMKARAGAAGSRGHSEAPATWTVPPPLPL
SMILES,Factor Xa (Factor Xa),5-HT6 (5-HT6 receptor),5-HT7 (5-HT7b receptor)
O=C(CN1CCNCC1)c1ccccc1,0,0,0
FC1(F)CNCC(F)(F)O1,0,0,0
N#CCCN1CCc2ccccc21,0,0,0
Oc1ccc(C2CCNCC2)cc1,0,0,0
c1ccc(-c2ccncc2)cc1,0,0,0
Nc1nnc(-c2cccs2)[nH]1,0,1 (active),0
Oc1ccccc1N1CCCCC1,1 (active),1 (active),0
c1ccc2sc(N3CCNCC3)nc2c1,0,0,0
Clc1ccc2nnnn2n1,0,0,0
COC(=O)c1c(C)nc(C2CC2)[nH]c1=O,0,0,0
CCc1nccn1CC(=O)O,0,0,0
O=C1NC2(CCCC2)Nc2ccccc21,0,0,0
N[C@H]1c2ccccc2C[C@H]1CO,0,0,0
Cc1cnc(C(F)(F)F)cn1,0,0,0
O=C(NC1CC1)c1ccccc1O,0,0,0
O=c1[nH]c2c(s1)CCC2,0,0,0
O=C(O)c1cccc(Nc2ncccn2)c1,0,1 (active),0
